Compound activity (PubChem BioAssay)
GalR3 antag – GalR3 antagonists in HEK293 cells, primary screen, cell-based, fluorescence readout; 0.44% of 360,000 active; Galanin receptor type 3 (Homo sapiens), O60755; AID 651719, 2012; HEK293 GalR3-CNG cAMP membrane potential fluorescence; galR3 body fused to GalR1 C-terminus; inhibition, % at 3 µM;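 active = inhibition above the screen-wide average plus 3 SD, cut at about 13% in these data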;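 note: forskolin and galanin both at EC90 stimulate the cells; cAMP rise reported by CNG channel membrane potential dye signal; 0% = forskolin plus galanin with DMSO and 100% = forskolin alone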
SRC1 inh – SRC1 coactivator transcriptional activity inhibitors, primary screen, cell-based, luminescence; HEK293 GAL4-SRC1 luciferase reporter; inhibition, % at 3.6 µM; 0.12% of 360,000 active; AID 588354, 2011;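 active = inhibition above the campaign mean plus 3 SD, with each screening campaign given its own cutoff, cut at about 60% in these data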;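 note: 0% = DMSO treated cells and 100% = gossypol at 36 µM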
COUP-TFII inh – NR2F2 transcriptional activity inhibitors, primary screen, cell-based, luciferase reporter, HEK293T, luminescence. COUP transcription factor 2 (Homo sapiens), P24468. AID 686940, 2013. HEK293T NGFI-A luciferase reporter. 0.7% of 370,000 active. inhibition, % at 8.6 µM;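 active = inhibition above a per-plate cutoff, mean inhibition of test wells between control levels plus 3 SD, cut at about 38% in these data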;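 note: cells cotransfected with COUP-TFII expression vector driving the NGFI-A reporter; 0% = median of COUP-TF2 test wells and 100% = reporter-only cells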
Target sequence (P24468 whole entry, looked up): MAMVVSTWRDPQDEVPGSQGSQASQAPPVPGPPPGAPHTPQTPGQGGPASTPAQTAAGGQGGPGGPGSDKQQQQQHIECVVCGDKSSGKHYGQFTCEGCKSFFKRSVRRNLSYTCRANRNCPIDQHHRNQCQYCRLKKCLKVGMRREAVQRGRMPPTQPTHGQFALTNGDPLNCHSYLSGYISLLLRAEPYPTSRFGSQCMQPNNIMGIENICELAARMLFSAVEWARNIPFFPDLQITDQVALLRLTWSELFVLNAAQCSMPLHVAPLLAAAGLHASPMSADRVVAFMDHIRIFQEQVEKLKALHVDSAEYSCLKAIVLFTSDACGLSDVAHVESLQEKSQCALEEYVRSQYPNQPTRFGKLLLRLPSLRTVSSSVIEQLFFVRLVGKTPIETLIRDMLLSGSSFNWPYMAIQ
NR5A2 inv ag – LRH-1 (NR5A2) inverse agonists, primary screen, cell-based, luminescence, HEK293T, StAR-luciferase reporter | Nuclear receptor subfamily 5 group A member 2 (Homo sapiens), O00482 | LRH-1 transfected, 24 h | inhibition, % at 3.6 µM | 0.13% of 360,000 active;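 active = inhibition above the mean inhibition of all tested compounds plus 3 SD, cut at about 73% in these data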;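 note: 0% = DMSO wells and 100% = reporter-only cells lacking LRH-1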
NCOA3 inh – SRC3 coactivator transcriptional activity inhibitors, primary screen, cell-based, luminescence | 0.17% of 360,000 active | HEK293 GAL4-SRC3 luciferase reporter | inhibition, % at 3.6 µM;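 active = inhibition above a per-campaign cutoff, the mean of all compounds plus 3 SD, cut at about 60% in these data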;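 note: 0% = DMSO-treated cells and 100% = gossypol-treated cells at 36 µM; higher means less SRC3-driven luciferase light from the GAL4 reporter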
SRC2 inh – inhibition of GAL4-SRC2 driven luciferase reporter, primary screen, SRC2 inhibitor project, cell-based, luminescence | inhibition, % at 9 µM | HEK293 GAL4-SRC2 luciferase reporter | 0.17% of 370,000 active;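 active = inhibition above the mean inhibition of all tested compounds plus 3 SD, set per campaign, cut at about 52% in these data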;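 note: 0% = DMSO treated cells and 100% = cells given Gossypol at 36 µM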
Gal4-VP16 ctr – Gal4-VP16 luciferase reporter inhibitors, counter-screen for COUP-TFII antagonist project, cell-based, luminescence, HEK293; shares compounds with COUP-TFII inh; inhibition, % at 8.5 µM; 25% of 2,500 active; AID 687007, 2013; in the data active = inhibition above about 13%
NR2F2 inh conf – NR2F2 transcriptional activity inhibitors, confirmation, cell-based, luciferase reporter, HEK293, triplicate; shares compounds with COUP-TFII inh; HEK293 NGFI-A luciferase reporter, luminescence; inhibition, % at 8.5 µM; 45% of 2,500 active; AID 687008, 2013;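 active = mean inhibition over three repeats above a set limit taken from the earlier primary screen, cut at about 38% in these data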;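 note: 100% = cells given the luciferase reporter alone without the COUP-TF2 vector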
The depositor's hits bear a star; x = no result shown. Most compounds without a hit are left out; they make up all but 1.1% or so of the library.

SMILES	GalR3 antag	SRC1 inh	COUP-TFII inh	NR5A2 inv ag	NCOA3 inh	SRC2 inh	Gal4-VP16 ctr	NR2F2 inh conf
CCCN(CC1CC1)c1nc(C)nc2c1nnn2Cc1ccccc1	x	x	-5	x	x	19	x	x
COc1cccc(NC(=O)Nc2nc(-c3ccc(OC)c(OC)c3)cs2)c1	-9	71*	73*	38	72*	75*	72*	100*
CCOC(=O)c1c(C)[nH]c(C(=O)OCC(=O)Nc2sccc2C(N)=O)c1C	-2	62*	52*	-1	31	21	-35	45*
COc1ccc(-n2c(C)c(C(C)=O)c(C(C)=O)c2C)cc1	-4	7	6	6	22	7	x	x
Cn1c(=O)c2[nH]c(CCCCCCCCc3nc4ccccc4[nH]3)nc2n(C)c1=O	-7	23	69*	15	28	27	11	58*
CCc1cccc(CC)c1NC(=O)CSc1nc2ccc(N3C(=O)C4C5C=CC(C5)C4C3=O)cc2s1 (stereo not drawn)	-4	13	39*	-1	3	3	-6	17
C=CCc1c(OC(C)=O)c2ccccc2n(C)c1=O	-2	14	40*	1	31	18	-9	31
COc1ccc(OC[C@@H](O)CN2CCC(C(O)(c3ccccc3)c3ccccc3)CC2)cc1	x	x	3	x	x	16	x	x
COc1ccc(C(=O)N[C@@H]2CC[C@@]34CCCN3C(=O)CCC[C@H]4[C@H]2C)cc1	x	x	7	x	x	x	x	x
N#CCc1ccc(OC[C@@H](O)CN2CCC(C(O)(c3ccccc3)c3ccccc3)CC2)cc1	x	x	0	x	x	-4	x	x
O=C(Nc1ccc(CN2CCOCC2)cc1)c1ccc(Cl)cc1	-5	-55	-13	-68	-67	-32	x	x
CCCCNS(=O)(=O)/C=C/c1ccccc1CNC(=O)OC(C)(C)C	x	x	-11	x	x	-3	x	x
CCc1nc2ccc(C(=O)Nc3ccc(NC(C)=O)cc3)cn2c1N(C)C(=O)Cc1ccccc1	-1	7	53*	-14	-2	13	-8	3
C[C@@H]1C[C@H]2O[C@@H]2/C=C\C=C\C(=O)Cc2cc(O)cc(O)c2C(=O)O1	x	x	86*	x	x	55*	38*	5
C(=Cc1cnc2ccccc2n1)c1ccc2c(c1)OCO2	-3	43	52*	6	49	52	65*	79*
CCCCNC(=O)C[C@H]1C[C@@]2(C(=O)OC)C(=C[C@H](C3CCCC3)O[C@@H]2C)N(CCc2ccc(OC)c(OC)c2)C1=O	x	x	19	x	x	3	x	x
COc1ccc(-c2nc(-c3ccccn3)no2)cc1	-5	54	83*	23	69*	75*	60*	81*
Cc1cc(C(=O)COC(=O)C2=COCCO2)c(C)n1-c1ccccc1	-5	54	65*	55	52	39	16*	74*
COc1ccc(NC(=O)[C@@H]2CCCN2S(=O)(=O)c2cccc3cccnc23)cc1	-4	-10	2	6	7	-3	x	x
C=CCN(CC#CC(=C)C)Cc1ccc(OC)cc1OC	x	x	-11	x	x	16	x	x
CN(C(=O)c1cccc(NC(=O)Cc2ccc(NC(=O)C3CCCN(C(=O)CCc4ccccc4)C3)cc2)c1)C1CCCC1 (stereo not drawn)	-6	38	58*	29	16	-4	0	51*
O=C(Nc1cccnc1)c1ccc(CN2CCc3ccccc3C2)cc1	0	2	42*	8	-20	25	-14	10
C=CC[n+]1c(-c2ccc(Cl)cc2Cl)csc1Nc1c(C)n(C)n(-c2ccccc2)c1=O	-5	7	46*	45	11	-20	4	40*
C=CCn1c(C)cc(C(=O)COc2ccc(C)nc2[N+](=O)[O-])c1C	-5	50	40*	40	38	61*	-11	16
CC(=O)OC1CC2C(C)(C)C(=O)C=CC2(C)C2CCC3(C)C(c4ccoc4)OC(=O)C4OC43C12C (stereo not drawn)	-7	34	9	23	49	39	x	x
SMILES	GalR3 antag	SRC1 inh	COUP-TFII inh	NR5A2 inv ag	NCOA3 inh	SRC2 inh	Gal4-VP16 ctr	NR2F2 inh conf
Cc1ccc(NC(=O)c2cnc(N3CCN(c4ccccn4)CC3)c3ccccc23)c(Br)c1	-4	37	38*	21	27	18	-6	39*
CC(=C\c1ccccc1)/C=C1/SC(=S)N(CCCC(=O)O)C1=O	-5	-9	38*	3	2	53*	73*	51*
COc1ccc(C(C(=O)N(C)C2CCCC2)N(Cc2ccc(F)cc2)C(=O)c2cc(C)on2)cc1OC (stereo not drawn)	x	x	4	x	x	-44	x	x
COC(=O)[C@]12C[C@H](CC(=O)NCc3cccc4ccccc34)C(=O)N(Cc3ccco3)C1=C[C@H](C1CCCC1)O[C@@H]2C	x	x	11	x	x	13	x	x
COc1ccc(S(=O)(=O)Nc2ccc(N3CCOCC3)cc2)cc1	-9	18	-5	10	11	14	x	x
CCOc1ccc(-n2c(SCC(=O)Nc3ccc(S(=O)(=O)Nc4nccs4)cc3)nnc2-c2ccncc2)cc1	x	x	-8	x	x	-2	x	x
Cc1cc(N2CCN(C(=O)Oc3ccc(-c4ccccc4)cc3)CC2)c2ccccc2n1	x	x	62*	x	x	18	-1	36
CCCC1CCC2(CC1)CCC2OC(=S)Nc1ccccc1 (stereo not drawn)	x	x	-2	x	x	x	x	x
O=C(NN=Cc1ccccc1C(F)(F)F)c1cc(-c2ccc(Cl)cc2)n[nH]1	x	x	-8	x	x	-9	x	x
COc1cccc(CNc2nc3cc(-c4ccsc4)sc3c(=O)n2C)c1OC	-6	25	66*	29	-13	24	5	46*
COc1ccc(CNc2ncnc3sccc23)cc1OC	-10	-7	48*	40	21	6	-1	23
CC(C)Cn1c(N)c(C(=O)CSc2ccccc2)c(=O)n(C)c1=O	1	0	-2	-16	13	8	x	x
O=S1(=O)CC2c3ccccc3CN2CN1C1CCCC1 (stereo not drawn)	x	x	9	x	x	2	x	x
COC(=O)C1CN(Cc2cn(CCOC(C)=O)nn2)CCS(=O)(=O)N1Cc1ccc(C)cc1 (stereo not drawn)	x	x	6	x	x	4	x	x
